BaF3 parental – parental Ba/F3 cell viability inhibition, counter-screen for JAK2V617F inhibitor project, murine pro-B, CellTiter-Glo luminescence | inhibition, % at 5.6 µM | CellTiter-Glo ATP luminescence | 220,000 tested, 1.1% active | AID 1486, 2009;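 active means inhibition above a per-campaign cutoff, the mean inhibition of all tested compounds plus 3 SD, cut at about 27% in these data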;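 further: 0% = DMSO wells and 100% = JAK Inhibitor I control wells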
Ba/F3 V617F tox – reduced viability of JAK2V617F-dependent Ba/F3 cells, primary screen, JAK2V617F inhibitor project, cell-based, Ba/F3 EpoR-JAK2V617F, luminescence; ATP luminescence; inhibition, % at 5.6 µM; 220,000 tested, 1.1% active;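 active means inhibition above the campaign mean plus 3 SD over all tested compounds, cut at about 24% in these data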;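 further: cytokine-independent growth of Ba/F3 cells driven by EpoR plus mutant JAK2; 0% = DMSO-treated cells and 100% = JAK inhibitor I control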
KLF5 inh – KLF5 expression inhibitors, primary screen, DLD-1 cells, luminescence. 290,000 tested, 0.23% active. inhibition, % at 5 µM. DLD-1 KLF5 promoter-luciferase reporter. AID 1700, 2009;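 active means inhibition above a per-plate limit of that plate's mean compound inhibition plus 3 SD, cut at about 60% in these data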;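 further: 0% = DMSO wells and 100% = LY294002 at 200 µM; higher means less KLF5 promoter-driven luciferase light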
IEC-6 cytotox – cytotoxicity in IEC-6 intestinal epithelial cells, primary screen, cytotoxicity control for KLF5 inhibitor project, cell-based, luminescence; IEC-6 cytotoxicity, luminescence viability; inhibition, % at 5 µM; 290,000 tested, 0.78% active; in the data active means inhibition above about 22%;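 further: 0% = plate median of test compound wells and 100% = cytotoxic reference compound wells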
APP 5UTR inh – inhibitors of APP translation via 5'UTR reporter, primary screen, APP 5'UTR luciferase, SH-SY5Y cells; AID 1285, 2008; 190,000 tested, 0.82% active; inhibition, % at 2 µM; SH-SY5Y APP 5'UTR-luciferase reporter, luminescence;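 active means inhibition above a set limit, derived from the sample mean plus 3 SD, cut at about 45% in these data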
An asterisk follows results filed as active; / = no result shown. A selection: hits, their analogues and other compounds. The true share with any hit is near 1.9%.

SMILES | BaF3 parental | Ba/F3 V617F tox | KLF5 inh | IEC-6 cytotox | APP 5UTR inh
COc1cc(OC)cc(-c2cc3nc(C)c(CCC(=O)O)c(C)n3n2)c1 | 4 | -2 | 33 | -10 | 78*
COc1ccc(/C=N/n2c(SC)nnc2-c2ccccc2)c(OC)c1OC | 79* | 86* | 40 | 68* | 44
Cc1ccc(Cn2c(O)c(N=NC(=S)Nc3ccccc3F)c3cc(S(=O)(=O)N4CCOCC4)ccc32)cc1 | 5 | 2 | 24 | 8 | 50*
O=c1c2[nH]c3ccccc3c2ncn1CCC1=CCCCC1 | 1 | -1 | -38 | -4 | -35
O=C(N/N=C\c1cc(Cl)ccc1O)c1ccc(S(=O)(=O)N2CCCCC2)cc1 | 5 | -3 | 9 | 2 | 73*
CN(C)c1cc(Nc2ccc(O)cc2)c([N+](=O)[O-])c2nonc12 | -3 | -1 | -4 | 3 | /
CCOc1ccc(N(CC)C(=O)c2cn(CC)c(=O)c3cc(OC)c(OC)cc23)cc1 | / | / | -19 | -1 | /
C[C@H](NC(=O)[C@H](Cc1ccccc1)n1c(=O)[nH]c2ccccc2c1=O)C(=O)N1CCC(C(=O)O)CC1 | / | / | 6 | 1 | /
S=C(NCc1ccco1)N1CCC(c2nc3ccccc3o2)CC1 | 1 | -2 | -27 | 2 | 21
C#CC[N+](C)(C)CCCCCCCC | 43* | 66* | 14 | 3 | -16
Cc1nnsc1S(=O)c1ccccc1Cl (stereo not given) | / | / | -18 | 0 | /
Oc1ccc(N=Nc2ccc3c(c2)OCCO3)c2ncccc12 | 67* | 92* | 40 | 3 | /
COCCn1c(=S)[nH]c2cc(C(=O)N3CCN(c4ccccc4OC)CC3)ccc2c1=O | 2 | -1 | -5 | 7 | 8
CCCC/C(C)=N/NC(=O)CN(c1ccc(Br)cc1)S(=O)(=O)c1ccccc1 | 8 | -2 | 10 | 3 | 4
COc1cc(NCCCC(C)N)c2ncccc2c1 (stereo not given) | 36* | 41* | -2 | 16 | 3
CCCCn1c(=N)n(CC(O)COc2cccc(C)c2)c2ccccc21 (stereo not given) | 40* | 17 | 13 | 7 | -5
N=c1ccn(Cc2ccc(Cl)cc2Cl)cc1 | 71* | 90* | 15 | 3 | -1
O=C(Nc1cc(S(=O)(=O)N2CCCCC2)ccc1O)c1ccccc1NS(=O)(=O)c1ccc(F)cc1 | 7 | 0 | -57 | -9 | 6
Cc1ccc(C(OCC(C)(C)C[N+](C)(C)C)c2ccccc2)cc1 (stereo not given) | 58* | 27* | -51 | -1 | 10
O=C(COC(=O)c1cc(-c2ccccc2Cl)nc2ccccc12)Nc1ncc(C(F)(F)F)cc1Cl | 0 | -4 | 16 | -2 | 49*
O=C(Cn1ccc([N+](=O)[O-])n1)NCc1cccnc1 | 14 | 4 | -27 | 0 | 24
CC(=O)Oc1c(C)c(=O)n(C)c2ccccc12 | 42* | 66* | -12 | 0 | -16
Cc1c(Cc2ccccc2)c(=O)oc2cc(O)ccc12 | 2 | -2 | -15 | 0 | /
O=C(/C=C/c1ccccc1)Nc1nc(-c2ccncc2)cs1 | 43* | 39* | -64 | 6 | -2
Cc1ccc(Cn2ncc(Cl)c(Cl)c2=O)cc1 | 5 | -1 | 3 | 2 | 31
SMILES | BaF3 parental | Ba/F3 V617F tox | KLF5 inh | IEC-6 cytotox | APP 5UTR inh
OC(CNCCc1ccc(Cl)cc1)COCc1ccco1 (stereo not given) | 94* | -1 | -41 | -4 | 1
CSc1cccc(-n2cc(-c3ccc4c(c3)OCO4)[nH]c2=O)c1 | 29* | 2 | -42 | 10 | -59
CC1Sc2ccc(S(=O)(=O)CCC(=O)Nc3ccccn3)cc2NC1=O (stereo not given) | / | / | 4 | 8 | /
Cc1ccc(S(=O)(=O)N2CCOc3ccccc32)c(C)c1NS(C)(=O)=O | / | / | -13 | 6 | /
Cc1nc([N+](=O)[O-])c(Br)n1CC(=O)c1ccc(F)cc1 | -8 | 37* | -16 | 18 | -7
COc1ccc(NC(=O)c2c(N)no[n+]2[O-])c(OC)c1 | 2 | -3 | -32 | -2 | 15
CCC(C)c1ccc(OCc2ccc(C(=O)OC)o2)cc1 (stereo not given) | -3 | -3 | -169 | 2 | /
Cc1cc(C(=O)COc2ccccc2C(N)=O)c(C)n1CC1CCCO1 (stereo not given) | 62* | 45* | -36 | 15 | -22
COc1ccc(CNC(=O)CN(C(=O)CCC(=O)Nc2nccs2)c2ccc(C)cc2)cc1 | / | / | 1 | 1 | /
N#CC(c1ccc(Cl)cc1)c1cccc(Cl)n1 (stereo not given) | 48* | -3 | -7 | -3 | 28
CN1C=C/C(=C\c2cc[n+](C)c3ccccc23)c2ccccc21 | 51* | 19 | -6 | 6 | 32
N=c1c2c(-c3ccccc3)c(-c3ccccc3)n(Cc3ccccc3)c2ncn1CCCn1ccnc1 | 4 | 2 | 38 | 8 | 83*
CCCCc1cc(=O)oc2cc(C)cc(OCC(=O)N3C[C@H]4C[C@@H](C3)c3cccc(=O)n3C4)c12 | / | / | -17 | 10 | /
CC1CCCCC1NC(=O)NC(=O)CCl (stereo not given) | -4 | 19 | 14 | -9 | -16
O=C(CSCc1ccc([N+](=O)[O-])cc1)N/N=C/c1ccncc1 | 84* | 2 | -27 | -2 | -8
O=C(CSc1nc2ccccc2n1Cc1ccccc1)N/N=C/c1ccccc1C(=O)O | 2 | -2 | 8 | -4 | /
COc1ccc(OC)c(NC(=O)C(=O)NNC(=O)C23CC4CC(CC(C4)C2)C3)c1 | 2 | -1 | 12 | 1 | /
COc1cccc(N2CC(=O)N(c3cccc(OC)c3)CC2=O)c1 | -1 | -1 | -37 | -8 | 0
COC(=O)CCn1nnc(-c2ccc(C(C)C)cc2)n1 | 0 | -3 | 45 | -4 | 77*
Cc1ccc(C(C[N+](=O)[O-])Sc2ccc(N)cc2)cc1 (stereo not given) | 1 | 0 | -10 | 0 | /
CCCCOC(=O)/C=C/c1ccc(OC(=O)OC)c(OC(=O)OC)c1 | 1 | -4 | 13 | 3 | -9
CCOC(=O)C1CCN(C(=O)CCc2c(C)nc3cc(-c4ccccc4)nn3c2C)CC1 | 4 | -4 | -12 | -4 | 23
Cc1n[nH]c(=O)nc1NC1CCCCC1 | 2 | -1 | 1 | 0 | 60*
CC[n+]1c(/C=C2/C=C(C)CC(C)(C)C2)sc2ccc(OC)cc21 | 59* | 64* | -26 | -8 | 0
Cc1c(C(=O)C(=O)N2CCN(C)CC2)c2ccccc2n1C | 0 | 1 | -6 | 0 | -1
Cc1cccc(NS(=O)(=O)c2ccc(NC(=O)CN(c3cc([N+](=O)[O-])ccc3C)S(C)(=O)=O)cc2)c1 | 12 | 11 | 0 | 97* | 11
CN(C)c1ccc(/C=C2\CCC/C(=C\c3ccccc3)C2=O)cc1 | 5 | -1 | -39 | 3 | -1
CCCCCn1c(=N)n(CC(O)COc2ccccc2OC)c2ccccc21 (stereo not given) | 28* | 18 | 11 | 8 | -1

Bioassay records from PubChem.
